What all share (assay): NCI-60 one-dose screen, 48 h (100 = growth as untreated, 0 = no growth, -100 = all killed)
One assay concerns NCI-H23 lung. Conditions: 10 µM unless noted.
A further assay has as its system NCI-H226 lung. The settings on record: 10 µM unless noted.
The test system of another assay is NCI-H322M lung. Conditions: 10 µM unless noted.
The next assay relates to HOP-62 NSCLC. The settings on record: 10 µM unless noted.
The next assay relates to NCI-H460 lung. Conditions: 10 µM unless noted.
The next assay relates to HOP-92 NSCLC. Conditions: 10 µM unless noted.
The test system of the next assay is A549/ATCC NSCLC. The settings on record: 10 µM unless noted.
A further assay has as its system 786-0 renal. Conditions: 10 µM unless noted.
In the next assay the test system is COLO 205 colon. The settings on record: 10 µM unless noted.
The next assay relates to DU-145 prostate. The settings on record: 10 µM unless noted.
Another assay has as its system K-562 leukemia. The settings on record: 10 µM unless noted.
For another assay, the system named is MALME-3M melanoma. Conditions: 10 µM unless noted.
The subject of a further assay is MDA-MB-231 breast. The settings on record: 10 µM unless noted.
The next assay deals with RXF 393 renal. The settings on record: 10 µM unless noted.
The next assay deals with SF-268 CNS. Conditions: 10 µM unless noted.
A further assay deals with SF-295 CNS. Conditions: 10 µM unless noted.
For another assay, the system named is SF-539 CNS. The settings on record: 10 µM unless noted.
The next assay has as its system UACC-257 melanoma. The settings on record: 10 µM.
The subject of a further assay is M14 melanoma. Conditions: 10 µM unless noted.

Compounds without any hit were thinned out: in the full panel of roughly 83,000, 20% have a hit.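 Testing used 96-well plates and a 48-hour single-concentration exposure. Example: -40 means 40% of the starting cells died.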 Unmarked numbers belong to inactive results. Calls of active or inactive are those of the source. The calls were made as follows: active = growth percent below 10; inactive = the rest.

Take `O=C1[C@@H]2Cc3c([nH]c4ccccc34)[C@H](c3c(Cl)cccc3Cl)N2C(=O)CN1C1CCN(Cc2c(F)cccc2F)CC1`: the growth in the assay with NCI-H23 lung was 92.9%; in the assay with NCI-H226 lung, 78.7%; with NCI-H322M lung it was 89.1%; in the assay with HOP-62 NSCLC, 92.9%; in the assay with NCI-H460 lung, 55.6%; in the assay on HOP-92 NSCLC it was 75.9%. The growth is 92.3% in the assay on A549/ATCC NSCLC; 99.2% in the assay with 786-0 renal; 90.6% in the assay on COLO 205 colon; 58.8% in the assay on DU-145 prostate; 66.3% in the assay on K-562 leukemia; 64.9% with MALME-3M melanoma. Also, the growth in the assay with MDA-MB-231 breast is 69%; in the assay with RXF 393 renal, 65.4%; in the assay on SF-268 CNS it was 76.1%; in the assay with SF-295 CNS, 101%; in the assay on SF-539 CNS, 52.2%; in the assay on UACC-257 melanoma, 99.1%. For the same compound, the growth in the assay with M14 melanoma was 75.2%.

As to `Cc1ccc(NC(=O)c2cc(/C=C/C(=O)NO)cc(C(F)(F)F)c2)cc1Nc1nccc(-c2cccnc2)n1`, the growth was 2.29% (active) in the assay with NCI-H23 lung; 17.5% with NCI-H226 lung; 12.8% with NCI-H322M lung; -19.1% (active) with HOP-62 NSCLC; 2.09% (active) in the assay on NCI-H460 lung; -30.6% (active) with HOP-92 NSCLC. Moreover, the growth was 61.2% with A549/ATCC NSCLC; -22% (active) in the assay on 786-0 renal; -65.2% (active) in the assay with COLO 205 colon; 14.1% in the assay with DU-145 prostate; 5.9% (active) in the assay on K-562 leukemia; -19.2% (active) in the assay with MALME-3M melanoma. Moreover, the growth with MDA-MB-231 breast was -24.7% (active); in the assay with RXF 393 renal, -8.53% (active); with SF-268 CNS, -3.6% (active); in the assay on SF-295 CNS, -4.95% (active); in the assay with SF-539 CNS, -15.2% (active); in the assay on UACC-257 melanoma it was -38.8% (active). Also, the growth in the assay with M14 melanoma was -20.7% (active).

Consider `Nc1cc(F)ccc1NC(=O)c1ccc(NC(=O)C/C=C/c2cccnc2)cn1`, for which the growth in the assay on NCI-H23 lung is 32%; with NCI-H226 lung it was 46.8%; in the assay with NCI-H322M lung it was 40.2%; with HOP-62 NSCLC, 29.6%; in the assay on NCI-H460 lung, 30%; with HOP-92 NSCLC it was 5.74% (active). Moreover, the growth in the assay on A549/ATCC NSCLC is 31.5%; in the assay with 786-0 renal, 41.8%; with COLO 205 colon it was 1.22% (active); in the assay with DU-145 prostate, -3.71% (active); in the assay on K-562 leukemia it was 20%; in the assay with MALME-3M melanoma, 11.6%. The growth in the assay on MDA-MB-231 breast is 45.3%; with RXF 393 renal, -17.5% (active); in the assay on SF-268 CNS, 30.8%; in the assay on SF-295 CNS it was 22.3%; with SF-539 CNS, 6.21% (active); in the assay on UACC-257 melanoma, 17.8%.

Regarding `C=CCn1c(SCC(=O)Nc2cccc(C(=O)/C=C/c3ccc(C)cc3)c2)nc2ccccc2c1=O`, the growth was 81.3% with NCI-H23 lung; 92.6% in the assay with NCI-H226 lung; 92.1% in the assay on NCI-H322M lung; 113% with HOP-62 NSCLC; 94.8% with NCI-H460 lung; 103% in the assay on HOP-92 NSCLC. Besides, the growth was 82.3% in the assay on A549/ATCC NSCLC; 98.9% in the assay with 786-0 renal; 109% with COLO 205 colon; 95.9% with DU-145 prostate; 106% in the assay with MALME-3M melanoma; 92.8% with MDA-MB-231 breast. In addition, the growth in the assay on RXF 393 renal is 77.7%; in the assay with SF-268 CNS, 90.6%; with SF-295 CNS, 101%; with SF-539 CNS it was 89.4%; in the assay on UACC-257 melanoma it was 96.8%; in the assay on M14 melanoma it was 96.7%.

`Oc1ccc(-c2nnc(SCc3ccc(O)c4ncccc34)n2-c2ccccc2)cc1`: the growth with NCI-H23 lung was 19.3%; with NCI-H226 lung, 15.4%; in the assay with NCI-H322M lung, 19.2%; in the assay with HOP-62 NSCLC, 19.3%; in the assay with NCI-H460 lung, 3.78% (active); in the assay on HOP-92 NSCLC, 4.59% (active). For the same compound, the growth in the assay with A549/ATCC NSCLC was 6.81% (active); with 786-0 renal, 19.1%; in the assay on COLO 205 colon, 28.2%; with DU-145 prostate, 24.6%; with K-562 leukemia it was 10.8%; with MALME-3M melanoma it was 3.9% (active). Besides, the growth in the assay with MDA-MB-231 breast was 30.1%; in the assay with RXF 393 renal, -7.54% (active); in the assay with SF-268 CNS, 10.2%; in the assay on SF-295 CNS it was 5.53% (active); with SF-539 CNS it was -6.02% (active); with UACC-257 melanoma, -4.16% (active). The growth in the assay with M14 melanoma is -28% (active).

Consider `O=c1cc(-c2ccccc2)nc2sc(-c3c[nH]c4ccc(Br)cc34)nn12`, for which the growth in the assay on NCI-H23 lung is 104%; in the assay with NCI-H226 lung it was 87.6%; in the assay with NCI-H322M lung, 92.8%; in the assay on HOP-62 NSCLC, 107%; in the assay with NCI-H460 lung, 106%; in the assay on HOP-92 NSCLC, 86%. Besides, the growth in the assay with A549/ATCC NSCLC was 97.6%; in the assay on 786-0 renal, 92.6%; in the assay on COLO 205 colon, 104%; in the assay with DU-145 prostate it was 103%; in the assay on MALME-3M melanoma it was 104%; in the assay with MDA-MB-231 breast, 89.8%. For the same compound, the growth with RXF 393 renal was 104%; in the assay with SF-268 CNS it was 102%; in the assay on SF-295 CNS it was 99.8%; with SF-539 CNS it was 96.3%; in the assay on M14 melanoma, 105%.

As for `C=C1C(=O)O[C@@H]2C[C@@H](C)/C=C\C(=O)[C@](C)(OC(C)=O)C[C@H](OC(=O)/C(C)=C\C)[C@@H]12`, the growth was -13.9% (active) with NCI-H23 lung; -43.4% (active) in the assay with NCI-H226 lung; 88% in the assay on NCI-H322M lung; 74.6% in the assay with HOP-62 NSCLC; 20% with NCI-H460 lung; -35.6% (active) with HOP-92 NSCLC. Moreover, the growth was 72.9% in the assay with A549/ATCC NSCLC; -62.8% (active) in the assay on 786-0 renal; -78.3% (active) in the assay with COLO 205 colon; 3.77% (active) with DU-145 prostate; -36.4% (active) with MALME-3M melanoma; -71.8% (active) in the assay with MDA-MB-231 breast. Further, the growth is -88.1% (active) in the assay on RXF 393 renal; -1.46% (active) in the assay with SF-268 CNS; 70.6% in the assay on SF-295 CNS; -57.5% (active) in the assay with SF-539 CNS; -76.1% (active) with UACC-257 melanoma; -37.1% (active) with M14 melanoma.

On to `COCCOc1ccc(-c2csc(NC(=O)CN3CCN(CCO)CC3)n2)cc1NS(=O)(=O)c1cccc2c(N(C)C)cccc12`, for which the growth with NCI-H23 lung is 78%; in the assay on NCI-H226 lung, 70.9%; with NCI-H322M lung, 68.4%; in the assay with HOP-62 NSCLC it was 81%; with NCI-H460 lung, 98.2%; with HOP-92 NSCLC, 13.3%. Further, the growth is 92% in the assay on A549/ATCC NSCLC; 37.1% in the assay on 786-0 renal; 69.8% in the assay with COLO 205 colon; 92.5% in the assay with DU-145 prostate; 40.1% with MALME-3M melanoma; 79.3% in the assay with MDA-MB-231 breast. Besides, the growth in the assay with RXF 393 renal is 65.1%; in the assay on SF-268 CNS it was 90.5%; in the assay on SF-295 CNS, 70.3%; in the assay with SF-539 CNS, 61.9%; in the assay on M14 melanoma it was -71.7% (active).

Values taken from PubChem BioAssay (NCI).
